SMILES strings stand for the structures.

For one assay, the target named is T1, Tyrosyl-tRNA synthetase, putative (Trypanosoma cruzi (strain CL Brener)) (UniProt Q4DSP6).
T1 sequence (whole entry): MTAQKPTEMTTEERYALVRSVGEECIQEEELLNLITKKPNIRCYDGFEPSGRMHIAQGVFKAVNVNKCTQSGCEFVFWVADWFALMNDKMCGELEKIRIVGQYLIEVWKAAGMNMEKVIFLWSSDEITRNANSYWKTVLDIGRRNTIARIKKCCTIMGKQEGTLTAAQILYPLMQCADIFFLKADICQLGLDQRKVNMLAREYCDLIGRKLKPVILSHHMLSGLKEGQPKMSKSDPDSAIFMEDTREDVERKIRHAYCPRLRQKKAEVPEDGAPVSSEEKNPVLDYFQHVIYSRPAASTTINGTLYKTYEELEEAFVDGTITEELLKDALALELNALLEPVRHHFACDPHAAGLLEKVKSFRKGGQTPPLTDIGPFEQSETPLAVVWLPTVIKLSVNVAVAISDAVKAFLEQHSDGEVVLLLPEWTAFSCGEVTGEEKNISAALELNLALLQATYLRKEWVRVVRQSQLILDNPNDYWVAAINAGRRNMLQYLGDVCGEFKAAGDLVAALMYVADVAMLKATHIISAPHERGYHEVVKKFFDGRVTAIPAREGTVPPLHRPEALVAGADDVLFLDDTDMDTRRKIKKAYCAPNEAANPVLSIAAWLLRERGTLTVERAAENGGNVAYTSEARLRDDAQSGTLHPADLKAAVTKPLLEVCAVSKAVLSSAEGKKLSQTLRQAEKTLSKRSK
The assay can be described thus: Trypanosoma cruzi tyrosyl tRNA synthetase (TcYRS) SOP. The assay is classed as functional. On the set-up: scale not given: direction of the effect not stated beside the values. Particulars: 30 µM.
Take `O=S(=O)(NCCN1CCCCC1Cn1cncn1)c1ccccc1` (stereo not given): the Percent Effect was 9.41%.

In the case of `Cc1cccc(N2CC[C@@H]3CN(Cc4csc(C)n4)CCO[C@@H]3C2)n1`, the Percent Effect was -5.13%.

As for `CCc1nc(C2CCCN2C(=O)C2=COCC2)no1` (stereo not given), the Percent Effect was -2.56%.

For `O=C(NCCOc1ccc2c(c1)OCO2)N1CCC1`, the Percent Effect was determined as 16.5%.

For the molecule `COCCN1C(=O)CCC12CCN(C(=O)NC(C)C)CC2`, the Percent Effect is -10%.

Turning to `O=C1CN(Cc2ccc(-c3ccccc3C(=O)O)cc2)CCN1`, the Percent Effect came out at 0%.

In the case of `CC(C)c1cc(C(=O)NCCN2CCCS2(=O)=O)n[nH]1`, the Percent Effect turned out to be 18.1%.

For `Cc1cnc(CN2CCCC(c3cc(C(F)(F)F)[nH]n3)C2)cn1` (stereo not given), the Percent Effect stood at 17.9%.

Consider `COCCOc1cccc(C(=O)N2CCCC(n3cccn3)C2)c1` (stereo not given), for which the Percent Effect is 4.71%.

Take `Cc1cc(CN(C)C(=O)NCC(C)N2CCc3ccccc32)no1` (stereo not given): the Percent Effect stood at 7.06%.

On to `CCn1cnnc1CNC(=O)N1CCOCC1`, for which the Percent Effect amounted to 0%.

In the case of `Cn1nc2c(cc1=O)CN(Cc1nnc(C3CC3)o1)CC2`, the Percent Effect is -6.02%.

On to `Fc1cnc(N2CCOC3(CCN(Cc4ccsc4)CC3)C2)nc1`, for which the Percent Effect came to 7.69%.

Take `OCC1CCCCN1c1ccc(-c2nc(-c3ccccc3F)no2)cn1` (stereo not given): the Percent Effect turned out to be 4.88%.

For `CCc1cc(C(=O)N2CCC(Nc3ccc(C)nn3)CC2)sc1C`, the Percent Effect was 7.69%.

Regarding `CC(=O)N1CCCN(CC(C)(O)c2cccc(C(F)(F)F)c2)CC1` (stereo not given), the Percent Effect came to 16.5%.

As to `CC(C)c1ncncc1C(=O)NCCN1CCCS1(=O)=O`, the Percent Effect was found to be 10.8%.

For the molecule `Cn1cc(-c2nc(CN3CCc4c(ncn4C4CC4)C3)cs2)cn1`, the Percent Effect was determined as 4.71%.

Turning to `CC(C)n1ccnc1C1CCN(C(=O)c2cc[nH]n2)CC1`, the Percent Effect was found to be 19.5%.

Regarding `O=C(C1CCOC1)N1CC[C@@H](O)[C@@H]1Cc1ccccc1` (stereo not given in full), the Percent Effect was -60%.

On to `O=C(c1cccnc1)N1CCn2nnc(COc3cccnc3)c2C1`, for which the Percent Effect was 7.69%.

Take `Cc1[nH]/c(=N\C(=O)c2csc(NC3CC3)n2)sc1C`: the Percent Effect is 14.6%.

With `O=C(CSc1ccc(F)c(F)c1)NS(=O)(=O)c1ccc2c(c1)OCCO2`, the Percent Effect was determined as 8.43%.

On to `O=C(C1CCOCC1)N1CC[C@H]2C[C@@H](c3ccncn3)O[C@@H]2C1`, for which the Percent Effect came out at 15.4%.

Turning to `Cc1ccc(OCC(=O)NS(=O)(=O)c2c(C)noc2C)cc1C`, the Percent Effect was -6.02%.

Consider `CCn1nc2c(cc1=O)CN(CC(=O)Nc1nc(C)c(C)s1)CC2`, for which the Percent Effect was found to be 9.41%.

For `Cc1[nH]/c(=N\C(=O)c2csc(NCC(C)C)n2)sc1C`, the Percent Effect was determined as 21.9%.

Regarding `COCCN1CCCN(C(=O)NC(C)Cn2cccn2)CC1` (stereo not given), the Percent Effect stood at 11.8%.

As for `CC(Nc1cccc(CN2CCOC2=O)c1)C(=O)N1CCNC1=O` (stereo not given), the Percent Effect came out at 8.43%.

As for `CCn1ccnc1CN1CCCN(C(=O)c2cccc(C#N)c2)CC1`, the Percent Effect was determined as 1.21%.

For `CN(C)CCN1CCCC12CCN(C(=O)c1cccn1C)CC2`, the Percent Effect is -2.56%.

As for `O=C(CN1CCCC(c2ccc(C(=O)O)cc2)C1)NC1CC1` (stereo not given), the Percent Effect was found to be 12.2%.

`CN(Cc1noc(C2CC2)n1)C1CCN(Cc2nnc(C3CC3)o2)C1` (stereo not given): the Percent Effect was 16.5%.

`Cc1occc1C(=O)N1CCC2(CCC(C(=O)NCC3CC3)O2)CC1` (stereo not given): the Percent Effect was found to be 20%.

For `O=C1C(NCc2nnc3n2CCCC3)CCN1c1ccccc1` (stereo not given), the Percent Effect stood at 13.2%.

For the molecule `COc1ccccc1OC1CCN(Cc2cnc(N(C)C)nc2)CC1`, the Percent Effect stood at 9.76%.

With `Cc1nccn1-c1cccc(C2CCCN(C(=O)c3cc[nH]n3)C2)n1` (stereo not given), the Percent Effect is 10%.

Turning to `Cc1ccc(CN2CCC(c3nnc(CN4CCCCC4)n3C)CC2)o1`, the Percent Effect was determined as 4.88%.

For `Cc1c(F)cc(C(=O)O)cc1S(=O)(=O)Nc1cccc(C(F)F)c1`, the Percent Effect is -3.61%.

`Cc1noc(C(C)C)c1C(=O)NCCCOC(C)C`: the Percent Effect was 9.41%.

The target in the next assay is Chromo domain-containing protein 1 (Saccharomyces cerevisiae (strain ATCC 204508 / S288c) (Baker's yeast)) (UniProt P32657). The assay can be described thus: ScCHD-1 Enzyme Inhibition Assay. Type of assay: functional. On the set-up: scale not given: in the data most compounds retested in dose-response had high values. Particulars: 30 µM.
Chromo domain-containing protein 1 (Saccharomyces cerevisiae (strain ATCC 204508 / S288c) (Baker's yeast)), sequence (P32657 whole entry, the tested form may be a part): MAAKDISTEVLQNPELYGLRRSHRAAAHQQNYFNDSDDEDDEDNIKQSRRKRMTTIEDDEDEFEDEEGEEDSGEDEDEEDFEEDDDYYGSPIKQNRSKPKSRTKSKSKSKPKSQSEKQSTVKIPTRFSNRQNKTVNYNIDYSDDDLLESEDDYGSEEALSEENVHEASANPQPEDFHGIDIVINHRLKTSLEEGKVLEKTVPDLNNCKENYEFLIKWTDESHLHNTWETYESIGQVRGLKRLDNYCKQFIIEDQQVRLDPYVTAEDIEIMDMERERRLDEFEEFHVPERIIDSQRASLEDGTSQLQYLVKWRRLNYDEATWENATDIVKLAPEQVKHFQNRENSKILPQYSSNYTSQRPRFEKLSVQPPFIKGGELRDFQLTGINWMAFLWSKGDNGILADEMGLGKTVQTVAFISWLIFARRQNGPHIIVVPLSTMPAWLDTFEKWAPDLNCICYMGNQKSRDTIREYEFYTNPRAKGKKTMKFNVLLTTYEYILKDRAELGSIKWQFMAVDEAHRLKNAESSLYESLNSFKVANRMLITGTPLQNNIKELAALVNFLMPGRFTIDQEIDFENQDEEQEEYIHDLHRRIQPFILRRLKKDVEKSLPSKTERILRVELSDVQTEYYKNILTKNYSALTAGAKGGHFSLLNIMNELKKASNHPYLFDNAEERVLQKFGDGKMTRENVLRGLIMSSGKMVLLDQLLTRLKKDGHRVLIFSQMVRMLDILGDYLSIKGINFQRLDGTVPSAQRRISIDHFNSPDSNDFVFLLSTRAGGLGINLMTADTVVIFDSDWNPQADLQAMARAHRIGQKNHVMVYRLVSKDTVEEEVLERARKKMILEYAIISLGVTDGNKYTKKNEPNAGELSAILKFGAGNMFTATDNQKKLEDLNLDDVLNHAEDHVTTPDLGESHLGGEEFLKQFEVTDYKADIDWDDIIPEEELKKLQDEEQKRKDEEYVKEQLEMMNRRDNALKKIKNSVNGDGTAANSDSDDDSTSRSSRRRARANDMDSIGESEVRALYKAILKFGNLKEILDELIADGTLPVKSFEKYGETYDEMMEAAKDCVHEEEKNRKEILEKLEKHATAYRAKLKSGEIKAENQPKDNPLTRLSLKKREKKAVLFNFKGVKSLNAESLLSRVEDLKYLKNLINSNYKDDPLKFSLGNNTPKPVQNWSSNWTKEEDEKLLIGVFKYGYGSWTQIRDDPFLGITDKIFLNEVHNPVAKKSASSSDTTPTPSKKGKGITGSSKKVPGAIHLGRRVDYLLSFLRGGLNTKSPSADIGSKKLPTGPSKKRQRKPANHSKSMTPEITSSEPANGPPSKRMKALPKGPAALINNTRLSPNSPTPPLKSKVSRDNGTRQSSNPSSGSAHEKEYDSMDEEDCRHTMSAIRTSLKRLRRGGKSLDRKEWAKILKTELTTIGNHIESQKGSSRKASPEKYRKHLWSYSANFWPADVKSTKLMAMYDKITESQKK
With `O=S(=O)(NCCN1CCCCC1Cn1cncn1)c1ccccc1` (stereo not given), the Percent Effect is -1.75%.

On to `Cc1cccc(N2CC[C@@H]3CN(Cc4csc(C)n4)CCO[C@@H]3C2)n1`, for which the Percent Effect was -0.609%.

Consider `CCc1nc(C2CCCN2C(=O)C2=COCC2)no1` (stereo not given), for which the Percent Effect was -3.47%.

Take `O=C(NCCOc1ccc2c(c1)OCO2)N1CCC1`: the Percent Effect was -4.94%.

Regarding `COCCN1C(=O)CCC12CCN(C(=O)NC(C)C)CC2`, the Percent Effect was -3.15%.

For the molecule `O=C1CN(Cc2ccc(-c3ccccc3C(=O)O)cc2)CCN1`, the Percent Effect is -24.4%.

Take `CC(C)c1cc(C(=O)NCCN2CCCS2(=O)=O)n[nH]1`: the Percent Effect was -2.98%.

Turning to `Cc1cnc(CN2CCCC(c3cc(C(F)(F)F)[nH]n3)C2)cn1` (stereo not given), the Percent Effect is -4.75%.

`COCCOc1cccc(C(=O)N2CCCC(n3cccn3)C2)c1` (stereo not given): the Percent Effect was found to be 3.61%.

Regarding `Cc1cc(CN(C)C(=O)NCC(C)N2CCc3ccccc32)no1` (stereo not given), the Percent Effect turned out to be 4.85%.

For `CCn1cnnc1CNC(=O)N1CCOCC1`, the Percent Effect was -2.64%.

`Cn1nc2c(cc1=O)CN(Cc1nnc(C3CC3)o1)CC2`: the Percent Effect was -6.1%.

On to `Fc1cnc(N2CCOC3(CCN(Cc4ccsc4)CC3)C2)nc1`, for which the Percent Effect was -4.59%.

For `OCC1CCCCN1c1ccc(-c2nc(-c3ccccc3F)no2)cn1` (stereo not given), the Percent Effect is 86.3%.

Take `CCc1cc(C(=O)N2CCC(Nc3ccc(C)nn3)CC2)sc1C`: the Percent Effect is -9.15%.

Consider `CC(=O)N1CCCN(CC(C)(O)c2cccc(C(F)(F)F)c2)CC1` (stereo not given), for which the Percent Effect was -9.58%.

Turning to `CC(C)c1ncncc1C(=O)NCCN1CCCS1(=O)=O`, the Percent Effect came to 1.18%.

Turning to `Cn1cc(-c2nc(CN3CCc4c(ncn4C4CC4)C3)cs2)cn1`, the Percent Effect is -7.98%.

As for `CC(C)n1ccnc1C1CCN(C(=O)c2cc[nH]n2)CC1`, the Percent Effect is -4.41%.

On to `O=C(C1CCOC1)N1CC[C@@H](O)[C@@H]1Cc1ccccc1` (stereo not given in full), for which the Percent Effect was -3.36%.

For the molecule `O=C(c1cccnc1)N1CCn2nnc(COc3cccnc3)c2C1`, the Percent Effect came to 2.46%.

With `Cc1[nH]/c(=N\C(=O)c2csc(NC3CC3)n2)sc1C`, the Percent Effect was determined as 14.5%.

For `O=C(CSc1ccc(F)c(F)c1)NS(=O)(=O)c1ccc2c(c1)OCCO2`, the Percent Effect was -1.38%.

On to `O=C(C1CCOCC1)N1CC[C@H]2C[C@@H](c3ccncn3)O[C@@H]2C1`, for which the Percent Effect came out at 25.1%.

In the case of `Cc1ccc(OCC(=O)NS(=O)(=O)c2c(C)noc2C)cc1C`, the Percent Effect is -0.0938%.

In the case of `CCn1nc2c(cc1=O)CN(CC(=O)Nc1nc(C)c(C)s1)CC2`, the Percent Effect is -8.07%.

In the case of `Cc1[nH]/c(=N\C(=O)c2csc(NCC(C)C)n2)sc1C`, the Percent Effect came to 0.249%.

For `COCCN1CCCN(C(=O)NC(C)Cn2cccn2)CC1` (stereo not given), the Percent Effect is -2.79%.

`CC(Nc1cccc(CN2CCOC2=O)c1)C(=O)N1CCNC1=O` (stereo not given): the Percent Effect was -2.72%.

As to `CCn1ccnc1CN1CCCN(C(=O)c2cccc(C#N)c2)CC1`, the Percent Effect worked out at 1.21%.

As for `CN(C)CCN1CCCC12CCN(C(=O)c1cccn1C)CC2`, the Percent Effect was 4.29%.

Regarding `O=C(CN1CCCC(c2ccc(C(=O)O)cc2)C1)NC1CC1` (stereo not given), the Percent Effect was -1.84%.

As for `CN(Cc1noc(C2CC2)n1)C1CCN(Cc2nnc(C3CC3)o2)C1` (stereo not given), the Percent Effect was -8.04%.

Turning to `Cc1occc1C(=O)N1CCC2(CCC(C(=O)NCC3CC3)O2)CC1` (stereo not given), the Percent Effect was -4.43%.

`O=C1C(NCc2nnc3n2CCCC3)CCN1c1ccccc1` (stereo not given): the Percent Effect was -2.81%.

Consider `COc1ccccc1OC1CCN(Cc2cnc(N(C)C)nc2)CC1`, for which the Percent Effect is -4%.

As for `Cc1nccn1-c1cccc(C2CCCN(C(=O)c3cc[nH]n3)C2)n1` (stereo not given), the Percent Effect is -7.28%.

As to `Cc1ccc(CN2CCC(c3nnc(CN4CCCCC4)n3C)CC2)o1`, the Percent Effect is 3.06%.

Consider `Cc1c(F)cc(C(=O)O)cc1S(=O)(=O)Nc1cccc(C(F)F)c1`, for which the Percent Effect was -0.222%.

Regarding `Cc1noc(C(C)C)c1C(=O)NCCCOC(C)C`, the Percent Effect is -6.89%.

(Values after ChEMBL document CHEMBL3988442, “University of Dundee, Small-Polar-MMV Screening Library” (2021).)
